Laboratory results reported in PubChem BioAssay AID463173 (ICCB-Longwood Screening Facility, Harvard Medical School, 2010).
Hit rate of the full screen: of about 52,000 compounds, about 1,700 (3.3%) were called active. Cut-off read from the data, not from the text of the source: active = survival mostly below about 52% (no sharp cut-off); inactive = mostly above about 56%. The full list was thinned out, with actives kept by preference.

These molecules were tested on Wild type (assay: S. aureus survival, RN4220 and DeltatarO strains – OD600, teichoic acid synthesis inhibitors, primary screen (AID 463173)). Details: S. aureus RN4220 wild type/DeltatarO growth, OD600, 18 h, stronger effect = lower value, screened at 18.75 µg/mL (by protocol).
For CCC(=O)Nc1ccc2c(c1)C(=O)OC2, the survival was 110% (inactive).
COc1ccc(NC(=O)c2ccco2)cc1NC(=O)C(C)Oc1ccc(Cl)cc1Cl (stereo not given) was tested, and the survival was 6% (active).
For O=C(O)c1ccc(-c2ccc(/C=N/N3C(=O)C4C(C3=O)C3C=CC4C34CC4)o2)cc1 (stereo not given), the survival was 110% (inactive).
For COc1cccc(CNC(=O)c2ccc3c(c2)c(C)c(C)n3Cc2ccccc2)c1, the survival was 72% (inactive).
With COc1ccccc1CNC(=O)CCS(=O)(=O)c1ccc2c(c1)CC(C)N2C(=O)C1CC1 (stereo not given) the survival was 0% (active).
In the case of Cc1cc(C)n2nc(-c3ccccc3)cc2n1, the survival is reported as 116% (inactive).
COc1ccc(C(CC(=O)Nc2ccc(C(C)=O)cc2)N2Cc3ccccc3C2=O)cc1 (stereo not given) was tested, and the survival was 88% (inactive).
For CC(C)(C)C(=O)Nc1ccc(-c2nc3ccc(NC(=O)C(C)(C)C)cc3[nH]2)cc1, the survival was 148% (inactive).
With CCOC(=O)c1c(C(=O)CSc2ncc(-c3ccc(F)cc3)n2Cc2ccco2)sc2c1CCCC2 the survival was 116% (inactive).
In the case of Cc1nn(-c2ccc(F)cc2)c(-n2cccc2)c1C(=O)NCCCN1CCN(c2cccc(Cl)c2)CC1, the survival is reported as 110% (inactive).
In the case of Cc1ccn2c(Nc3ccc(F)cc3)c(-c3ccccn3)nc2c1, the survival is reported as 79% (inactive).
CC(=O)Nc1c(C)nn(-c2ccccc2)c1N1CCC(C(=O)Nc2cc(F)ccc2F)CC1 was tested, and the survival was 63% (inactive).
CCc1ccc(NC(=O)CSc2nc3c([nH]c4ccccc43)c(=O)n2-c2ccc(C)cc2)cc1 was tested, and the survival was 159% (inactive).
With COc1cc(OC)c(NC(=O)c2cn(C3CCCC3)c(=O)c3c2c2ccccc2n3C)cc1Cl the survival was 80% (inactive).
COc1ccc(-c2noc(CCC(=O)NCc3ccc(C)cc3)n2)cc1 was tested, and the survival was 94% (inactive).
For CCN(c1ccccc1)S(=O)(=O)c1ccc(NC(=O)c2nc(SC(C)C)ncc2Cl)cc1, the survival was 81% (inactive).
CCOc1ccc(-c2cc3nc(C4CCN(C(=O)OC(C)(C)C)CC4)c(C(=O)Nc4c(C)cccc4C)cn3n2)cc1 was tested, and the survival was 86% (inactive).
O=C(CCCCCn1c(=O)[nH]c2ccccc2c1=O)NCCc1ccccc1 was tested, and the survival was 92% (inactive).
For CC(C)(C)n1nnnc1C(c1ccc2ncccc2c1)N1CCc2ccccc21 (stereo not given), the survival was 111% (inactive).
With CC1CCN(C(c2ccccc2)c2sc3nc(-c4ccco4)nn3c2O)CC1 (stereo not given) the survival was 68% (inactive).
Cc1nn(C)c2c1c(-c1ccccc1)cc(=O)n2CC(=O)NC(C)C was tested, and the survival was 70% (inactive).
CC(=O)Oc1cn(C(C)=O)c2ccccc12 was tested, and the survival was 84% (inactive).
In the case of Cc1cccc(-c2noc(CN(C(=O)COc3ccc(Br)cc3C)C(C)C)n2)c1, the survival is reported as 30% (inactive).
In the case of COc1ccc(-c2csc3ncnc(Nc4cccc(OC)c4)c23)cc1, the survival is reported as 73% (inactive).
In the case of CCc1ccc(C2=C(C)C(N3CCC(C(=O)NCc4ccc(C)o4)CC3)=NS2(=O)=O)cc1, the survival is reported as 63% (inactive).
CCC(C)Cn1c(/C=C/c2ccccc2)nc2ccccc21 (stereo not given) was tested, and the survival was 1% (active).
For CCc1ccc(NC(=O)COC(=O)CCCC2=NS(=O)(=O)c3ccccc3N2)cc1, the survival was 129% (inactive).
In the case of CN(CCO)Cc1ccc2c(c1)OCO2, the survival is reported as 121% (inactive).
In the case of CC(C)OCCCn1c(SCC(=O)c2ccccc2)nc2c(sc3ccccc32)c1=O, the survival is reported as 72% (inactive).
COc1ccc(-n2ccnc(NCc3cccs3)c2=O)cc1 was tested, and the survival was -3% (active).
With Cc1nc2sc(C(N)=O)c(N)c2c(-c2ccc(Br)cc2)c1C(=O)Nc1ccc(Cl)cc1 the survival was -7% (active).
In the case of CCc1ccc(C(=O)c2cn(CC(=O)Nc3cc(OC)ccc3OC)c3nc(C)ccc3c2=O)cc1, the survival is reported as 124% (inactive).
With Cc1cc(NNC(=O)c2ccccc2)nc(NNC(=O)c2ccccc2)n1 the survival was 103% (inactive).
For COc1ccc(-c2noc(N3CCC(C(=O)N4CCN(c5ccccc5F)CC4)CC3)n2)cc1, the survival was 108% (inactive).
In the case of CC(C)COc1ccc(Nc2ncnc3ccc(Br)cc23)cc1, the survival is reported as 79% (inactive).
For CCOc1ccc(NC(=O)Cn2cc(C(=O)C3CC3)c3ccccc32)cc1, the survival was 78% (inactive).
In the case of CN(C)C(=O)c1c(NC(=O)c2ccccc2F)sc2c1CCCC2, the survival is reported as 82% (inactive).
With COc1ccc(CN(CCC(c2ccc3c(c2)OCO3)c2ccccc2OC)C(C)=O)cc1 (stereo not given) the survival was 8% (active).
For CCN(CC)CCNC(=O)c1ccc(-n2c(-c3ccccc3)cc3c2CCCC3)cc1, the survival was 2% (active).
With Cc1ccccc1NC(=O)Cn1c(SCC(=O)Nc2ccc(F)cc2)nc2ccccc21 the survival was 76% (inactive).
Cc1ccc(C)c(S(=O)(=O)c2cn(C)c3cc(F)c(F)cc3c2=O)c1 was tested, and the survival was 81% (inactive).
For Cc1ccc(CCNC(=O)c2c(C)oc3nc(C)nc(N4CCOCC4)c23)cc1, the survival was 124% (inactive).
For CC(C)COc1ccc(C(=O)Nc2cc3nn(-c4ccccc4)nc3cc2Cl)cc1, the survival was 57% (inactive).
For COc1ccccc1Cn1cc(C(=O)c2ccc(C)cc2)c(=O)c2cc(F)cc(F)c21, the survival was 81% (inactive).
In the case of CCC(C)n1c(SCC(=O)Nc2ccccc2C(=O)OC)nc2ccsc2c1=O (stereo not given), the survival is reported as -1% (active).
In the case of CC1CCN(C(=O)c2cc3n(n2)C(C(F)(F)F)CC(c2ccccc2)N3)C(C)C1 (stereo not given), the survival is reported as 123% (inactive).
With COc1cc(C(c2nnnn2Cc2ccco2)N2CCN(C3CCCC3)CC2)cc(OC)c1OC (stereo not given) the survival was 107% (inactive).
For CCn1c(CSc2ncccn2)nnc1SCC(=O)N1CCc2ccccc21, the survival was 102% (inactive).
For COc1ccc(NC(=O)CSc2nc3ccccc3n2CC(=O)NCc2ccc(F)cc2)cc1, the survival was -6% (active).
In the case of COc1ccc(CNc2nc(-c3ccccc3)nn2S(=O)(=O)c2ccccc2)cc1, the survival is reported as 4% (active).
With Cc1cn2c(=O)cc(COC(=O)COc3ccc(F)cc3)nc2s1 the survival was 81% (inactive).
COc1ccc2c(c1)c1c(c(=O)n(Cc3ccccc3)c(=O)n1CC(=O)NCc1ccc(C)cc1)n2C was tested, and the survival was 82% (inactive).
CCC(C(=O)NC1CCCCC1)n1c(SCc2cccc(F)c2)nc2ccncc21 (stereo not given) was tested, and the survival was 124% (inactive).
In the case of Cc1ccccc1Cn1nnc2c(=O)[nH]c(C3CCN(C(=O)c4ccc(F)cc4)CC3)nc21, the survival is reported as 74% (inactive).
CC(=O)N1CCCc2cc(S(=O)(=O)N(Cc3ccccc3)C(C)C)ccc21 was tested, and the survival was 73% (inactive).
With COC(=O)c1ccc(C2c3c(-c4ccc(Br)cc4)n[nH]c3C(=O)N2c2ccc(Cl)cc2)cc1 (stereo not given) the survival was 75% (inactive).
For Cc1cccc(OC(=O)c2snnc2C)c1C, the survival was 80% (inactive).
In the case of CCOC(=O)c1ccc(N2C(=O)c3n[nH]c(-c4ccco4)c3C2c2ccc(F)cc2)cc1 (stereo not given), the survival is reported as 9% (active).
With Cc1ccc(C)c(N2CCN(S(=O)(=O)c3cc(-c4cc(C)no4)ccc3C)CC2)c1 the survival was 73% (inactive).
In the case of CCCOC(=O)c1ccc(Cn2nnc3sc4c(c3c2=O)CCC(C)C4)cc1 (stereo not given), the survival is reported as 77% (inactive).
Cc1ccc(-n2ncc(C(=O)N3CCN(c4cccc(C)c4C)CC3)c2C2CCNCC2)c(C)c1 was tested, and the survival was 84% (inactive).
CCOc1ccc(C(=O)NCCc2sc(-c3ccc(C)cc3)nc2C)cc1 was tested, and the survival was -3% (active).
For COc1ccccc1N1CCN(C(=O)Cc2c(C(=O)O)c(C)cn2C)CC1, the survival was -6% (active).
In the case of Cc1noc(-c2ccc(-c3noc(-c4ccc(F)cc4)n3)cc2)n1, the survival is reported as 64% (inactive).
With Cc1ccccc1NS(=O)(=O)c1ccc2c(c1)NC(=O)CCS2 the survival was 57% (inactive).
In the case of Cc1ccccc1CNC(=O)C(=O)NCC(c1ccco1)S(=O)(=O)c1ccccc1 (stereo not given), the survival is reported as 76% (inactive).
With COc1ccc(OCC(=O)N(Cc2cccs2)c2ccc(OC)cc2)cc1 the survival was 85% (inactive).
With COc1ccccc1N1CCN(c2ncnc3c2c(-c2ccccc2)cn3-c2cccc(Cl)c2)CC1 the survival was 74% (inactive).
Cc1cc(NC(=O)COCc2cc(-c3ccc(F)cc3)on2)ccc1Br was tested, and the survival was 82% (inactive).
With CCN(C(=O)CSc1nc2ccccc2n1CC(=O)Nc1cccc(C#N)c1)c1ccccc1 the survival was 124% (inactive).
In the case of COc1ccc(C2C(=O)N(C3CCCCCC3)CC(=O)N2Cc2ccc(C)cc2)cc1 (stereo not given), the survival is reported as 75% (inactive).
With CCCCN1CC(c2nc3ccccc3n2CCCCOc2ccccc2C)CC1=O (stereo not given) the survival was 15% (active).
For Cc1cc(C)n(-c2nc3cc(Cl)ccc3nc2N2CCN(c3ccccc3F)CC2)n1, the survival was 68% (inactive).
In the case of COc1ccc(S(=O)(=O)N2CCC(n3c(C)nc4cccnc43)CC2)cc1Cl, the survival is reported as 131% (inactive).
In the case of CSc1nc(Nc2cccc(C)c2)c(C#N)c(-c2ccccc2)n1, the survival is reported as 104% (inactive).
With OCCNc1nc(-c2cccnc2)nc2ccccc12 the survival was 119% (inactive).
In the case of CC(C)(C)OC(=O)N1CCC(c2c(C(=O)N3CCN(c4ncccn4)CC3)cnn2-c2ccc(F)cc2F)CC1, the survival is reported as 1% (active).
Cc1ccc(-c2nc3cc(C(C)C)ccc3o2)cc1NC(=O)c1cccs1 was tested, and the survival was 72% (inactive).
Fc1cccc(CSc2nc(NCCc3ccccc3)c3ccccc3n2)c1 was tested, and the survival was -3% (active).
CC(C)c1ccccc1NC(=O)Cn1cnc2c1c(=O)n(C)c(=O)n2C was tested, and the survival was 93% (inactive).
In the case of CC(C)c1ccc(NC(=O)C(Cc2ccccc2)n2cccc2)cc1 (stereo not given), the survival is reported as 13% (active).
For CCOc1ccc(-n2c(=O)c3c(C)c(C)sc3n(Cc3ccc(C(C)(C)C)cc3)c2=O)cc1, the survival was 19% (active).
With C=CCn1c(=O)[nH]c(=O)n(CC=C)c1=O the survival was 111% (inactive).
In the case of CCOC(=O)Cc1c(C)nc2cc(C)nn2c1C, the survival is reported as 106% (inactive).
With CCOc1ccc(-c2c(C)nn3c(C)c(C(=O)NCC(C)c4ccccc4)cnc23)cc1OCC (stereo not given) the survival was 72% (inactive).
In the case of COc1ccccc1-n1nc(-c2ccccc2)c2cnc3c(F)cc(F)cc3c21, the survival is reported as 119% (inactive).
With COc1ccc2cc(C(=O)NCc3ccc4c(c3)CCN4C(=O)c3ccc(F)cc3)[nH]c2c1 the survival was 68% (inactive).
For COC(=O)c1c(NC(=O)c2ccccc2C(=O)O)sc2c1CCCC2, the survival was 110% (inactive).
CCn1c(C(=O)NCc2ccc(F)cc2)cc2oc3ccccc3c21 was tested, and the survival was 115% (inactive).
With CCCn1c(=O)c2sccc2n2c(CCCC(=O)NCCOC)nnc12 the survival was 97% (inactive).
For Cc1ccc(C)n1-c1c(C(=O)NCCC(C)C)sc2ncccc12, the survival was 79% (inactive).
With COc1ccc(Nc2cc(C(=O)NCc3ccccc3)c3ccccc3n2)cc1OC the survival was 83% (inactive).
CCc1ccccc1N1CC(c2nc3ccccc3n2CC(C)C)CC1=O (stereo not given) was tested, and the survival was 91% (inactive).
In the case of Cc1ccc(-n2c(SCC(=O)N3CCc4ccccc43)nc3c([nH]c4ccccc43)c2=O)cc1, the survival is reported as 120% (inactive).
In the case of CCOC(=O)c1c(-c2ccccc2)oc2ccc(NS(=O)(=O)c3ccccc3)cc12, the survival is reported as 7% (active).
